{"source": "ChEMBL document CHEMBL3988442", "about": "“University of Dundee, Small-Polar-MMV Screening Library” (2021)", "note": "The whole screen tested about 38,000 compounds, of which about 1,200 (3.2%) showed an effect of 50% or more. The median lay at about -58%. Only a selection was taken, and strong results are over-represented in it overall.", "data": [{"system": "Plasmodium falciparum", "assay": "Calibr Malaria Delayed Death Assay SOP", "type": "functional, organism-based", "parameters": "scale not given: in the data most compounds retested in dose-response had high values", "settings": "concentration 4.99e-06 (unit not given; other assays of the set use mol/L)", "units": {"Percent Effect": "%"}, "values": [{"compound": "Cc1noc(C)c1CNc1c(N2CCCC2)cccc1N1CCCC1", "Percent Effect": -39.5}, {"compound": "Cc1cnn(CCC(=O)N2CCCN(c3ccccc3C#N)CC2)c1", "Percent Effect": -36.97}, {"compound": "CN(C)C(=O)CC1CC2(CCN(Cc3cccs3)CC2)c2ccccc21.O=C(O)C(F)(F)F", "note": "(stereo not drawn)", "Percent Effect": 22.44}, {"compound": "CC(C)c1ccc(S(=O)(=O)Cc2nc(N)nc(N(C)C)n2)cc1", "Percent Effect": -42.62}, {"compound": "CC(C(=O)NC1CC1)S(=O)(=O)Cc1csc(-c2cccs2)n1", "note": "(stereo not drawn)", "Percent Effect": -95.03}, {"compound": "N#Cc1cccc(CNCCC(=O)N2CCc3sccc3C2)c1", "Percent Effect": 18.53}, {"compound": "COc1ccc(CCC2CCCCN2)cc1OC", "note": "(stereo not drawn)", "Percent Effect": -120.3}, {"compound": "O=C(C[C@@H]1COC[C@H]2CN(Cc3cccnc3)C[C@@H]12)N1CCCC1.O=C(O)C(F)(F)F.O=C(O)C(F)(F)F", "Percent Effect": -138.8}, {"compound": "Cc1cccc2[nH]c(-c3cn(C4CCNCC4)nn3)nc12", "Percent Effect": 72.76}, {"compound": "Cc1ccnc(N2CCC(OCCN3CCCCC3)C2)n1", "note": "(stereo not drawn)", "Percent Effect": -84.22}, {"compound": "N[C@H]1CN(C(=O)c2ccc3[nH]c(CO)nc3c2)C[C@@H]1c1ccccc1", "Percent Effect": -84.77}, {"compound": "FC(F)(F)c1n[nH]c2c1CN(CCc1ccccn1)CC2", "Percent Effect": -42.86}, {"compound": "Cn1cc(CN2C[C@H]3CCC[C@@]3(COCC3CC3)C2)cn1.O=C(O)C(F)(F)F", "Percent Effect": 51.84}, {"compound": "COc1ccc(C(C)NCc2c[nH]nc2C)cc1OC.Cl", "note": "(stereo not drawn)", "Percent Effect": -66.18}, {"compound": "O=C(c1cccc2c1OCO2)N1CCCC(n2ccnc2)C1", "note": "(stereo not drawn)", "Percent Effect": -40.58}, {"compound": "Cc1cnccc1-c1cc(NCCO)nc2[nH]ccc12", "Percent Effect": -75.39}, {"compound": "Cc1cc(N2CCC(N(C)C(=O)c3ccccc3)CC2)nc(C)n1", "Percent Effect": 16.92}, {"compound": "CC(=O)N1CCCN(S(=O)(=O)c2cc3ccccc3o2)CC1", "Percent Effect": -136.3}, {"compound": "CC(C)c1nc(N2CC(N3CCCCC3C)C2)c2cnn(C)c2n1", "note": "(stereo not drawn)", "Percent Effect": -59.85}, {"compound": "O=C(c1ccccn1)N1CCN(c2cnnc(N3CCCC3)c2)CC1", "Percent Effect": -112.9}, {"compound": "N#Cc1ccc(CNC(=O)NC2CCN(CC(F)(F)F)C2)cc1", "note": "(stereo not drawn)", "Percent Effect": -80.57}, {"compound": "O=C(NCc1cc[nH]n1)N1CCN(c2ncccn2)CC1", "Percent Effect": -98.04}, {"compound": "Cl.Cl.NCC1[C@H]2CN(CCc3ccccc3)C[C@@H]12", "note": "(stereo partly drawn)", "Percent Effect": 86.43}, {"compound": "CN(Cc1nnc(C2CC2)n1C)S(=O)(=O)Cc1ccccc1F", "Percent Effect": -39.05}, {"compound": "O=C(O)c1cccc(N2CCC(Oc3cccc(F)c3)CC2)n1", "Percent Effect": -36.51}, {"compound": "COc1cccc(Cl)c1-c1cc(CN)ccc1F", "Percent Effect": 65.68}, {"compound": "O=C(NCCc1ccccn1)[C@@H]1CC[C@@H]2[C@@H](CCN2Cc2ccoc2)O1.O=C(O)C(F)(F)F.O=C(O)C(F)(F)F", "Percent Effect": -61.1}, {"compound": "O=c1[nH]c(NC2CCCC2)nc2nccc(-c3ccsc3)c12", "Percent Effect": 67.56}, {"compound": "COc1ncc(CN(CCN(C)C)Cc2ccc(C)s2)cn1", "Percent Effect": -3.016}, {"compound": "CC(NCCCN1CCCC1=O)c1cc(Br)ccc1O", "note": "(stereo not drawn)", "Percent Effect": 50.26}, {"compound": "CCn1ncnc1C(C)Nc1cc(C)c2ccc(SC)cc2n1", "note": "(stereo not drawn)", "Percent Effect": -98.68}, {"compound": "O=C(O)C(F)(F)F.O=C(O)C(F)(F)F.c1cncc(OC[C@]23COC[C@H]2CN(Cc2nccs2)C3)c1", "Percent Effect": -94}, {"compound": "COCCC(=O)N1CCC2(CC1)CC(c1ccccc1)CN(C)C2", "note": "(stereo not drawn)", "Percent Effect": -5.324}, {"compound": "COc1c(C)cnc(CN(C)C2CCCCC2)c1C", "Percent Effect": 76.34}, {"compound": "CN(C)C(=O)C1(Oc2ccc(Cl)cc2)CCNCC1", "Percent Effect": 48.49}, {"compound": "O=C(c1cccc(CNS(=O)(=O)c2ccccc2F)c1)N1CCCC1", "Percent Effect": -96.06}, {"compound": "COc1ccc(C(C)NCc2ccnn2C)cc1Cn1cccn1", "note": "(stereo not drawn)", "Percent Effect": -53.25}, {"compound": "COc1ccc(-c2ccc(C3CNCCO3)nc2)cc1.Cl", "note": "(stereo not drawn)", "Percent Effect": 63.33}, {"compound": "Cc1nnc(NCC2(c3ccccc3)CCOCC2)c(C#N)c1C", "Percent Effect": 3.02}, {"compound": "O=C(c1cccc2c1OCCO2)N1CCCC(n2cccn2)C1", "note": "(stereo not drawn)", "Percent Effect": -57.7}, {"compound": "Cc1nccn1Cc1nnc(C2CCCN(Cc3ccncc3)C2)n1C", "note": "(stereo not drawn)", "Percent Effect": -18.97}, {"compound": "CCN(C)CC(C)Cn1cnc(-c2ccccc2)c1C", "note": "(stereo not drawn)", "Percent Effect": -12.51}, {"compound": "COCC(=O)N1CCC2(CCN(c3cnn(C)c3)C2=O)C1", "note": "(stereo not drawn)", "Percent Effect": -59.68}, {"compound": "Cc1cc(CS(=O)(=O)NC2CCCCC2)on1", "Percent Effect": -56.68}, {"compound": "O=C(Nc1cn[nH]c1)N1CCN(CCSc2ccccc2)CC1", "Percent Effect": -6.157}, {"compound": "CCC(c1ccc(F)cc1F)N1CCN(CCO)CC1", "note": "(stereo not drawn)", "Percent Effect": 33.11}, {"compound": "c1cc(N2CCSCC2)ccc1CNc1cncc2nnnn12", "Percent Effect": -124.6}, {"compound": "CNC(=O)CN(C)CC1(c2ccc(Br)cc2)CC1", "Percent Effect": 20.85}, {"compound": "Cn1cncc1CN1CCC2(CC1)CCN2c1ncccn1", "Percent Effect": -81.78}, {"compound": "CS(=O)(=O)NC(=O)c1nnn(-c2cccc(F)c2)c1C1CC1", "Percent Effect": -54.99}, {"compound": "O=C(c1ccc(F)c(Cl)c1)N1C[C@@H]2CC[C@H](C1)N(Cc1ccccc1)C2", "Percent Effect": 73.05}, {"compound": "CN(Cc1noc(C2CC2)n1)CC1CCN(CCO)CC1", "Percent Effect": -111.1}, {"compound": "CSCCC(Nc1nc(C)cc(C)n1)C(=O)NC(C)(C)CO", "note": "(stereo not drawn)", "Percent Effect": -11.3}, {"compound": "CSCCN1C(=O)CC(C)(c2ccc(Br)cc2)C1=O", "note": "(stereo not drawn)", "Percent Effect": -78.64}, {"compound": "c1coc(-c2nnc(CN(Cc3cccs3)CC3CCCO3)o2)c1", "note": "(stereo not drawn)", "Percent Effect": -56.15}, {"compound": "Fc1ccc(C2(CNC3=NCCN3)CCCC2)cc1.I", "Percent Effect": 83.26}, {"compound": "Cc1ccsc1CN(CCN(C)C)C(=O)c1cc2ccccc2[nH]1", "Percent Effect": -0.6518}, {"compound": "Cn1cc(CCNC(=O)c2cc3ccccc3nc2N2CCCC2)cn1", "Percent Effect": -91.24}]}]}
